PubChem BioAssay (NCATS)
“And” between values parts separate entries of the source, which are not always exact repeats. Equal values may be shown once. Inconclusive results are not listed. Unmarked numbers belong to inactive results. The source made the active and inactive calls. Calls come from the whole dose curve; as a rule, active = well fitted inhibition curve with a large enough effect; inconclusive = small, poorly fitted or top-dose-only effect; inactive = flat fitted curve, though single readings scatter.

Tested on: P93_24
Assay: qHTS profiling for inhibitors of Plasmodium falciparum proliferation (AID 504749);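 for activity, negative = inhibition: 0% = DMSO vehicle and full inhibition = artemisinin control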
Settings: P. falciparum in erythrocytes, SYBR Green DNA, 72 h; series mostly up to 28.7 µM; activity, negative = inhibition: at the top concentration
Outline: (§1)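 Fluorescence of SYBR Green-bound parasite DNA, read at 485/535 nm, served as the growth measure. Infected erythrocytes were cultured with compound 72 h; artemisinin (0.29 uM) and DMSO wells defined the normalization range.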
Note: nearly all actives have a fitted effect of over 60% in size.
Potency is the fitted concentration of half-maximal effect.

SMILES | activity, negative = inhibition | Potency
Cc1ccc(Cl)c(O)c1 | 2.29% | –
C#CC1(O)CCC2C3CCC4=CC(=O)CCC4(C)C3CCC21C (centres undefined) | 6.53% | –
COC(C)(C)CCCC(C)C/C=C/C(C)=C/C(=O)OC(C)C (centres undefined) | – | 8.91 µM (active)
O=C(O)COc1ccccc1 | 0.0725% | –

Tested on: P94_40
Assay: as above
Settings: P. falciparum in erythrocytes, SYBR Green DNA, 72 h; series mostly up to 28.7 µM; activity, negative = inhibition: at the top concentration
Outline: as §1

SMILES | activity, negative = inhibition
Cc1ccc(Cl)c(O)c1 | 0.91%
C#CC1(O)CCC2C3CCC4=CC(=O)CCC4(C)C3CCC21C (centres undefined) | 9.76%
O=C(O)COc1ccccc1 | 4.9%

Tested on: PAD
Assay: as above
Settings: P. falciparum in erythrocytes, SYBR Green DNA, 72 h; series mostly up to 28.7 µM; activity, negative = inhibition: at the top concentration
Outline: as §1

SMILES | activity, negative = inhibition
Cc1ccc(Cl)c(O)c1 | 23.7%
C#CC1(O)CCC2C3CCC4=CC(=O)CCC4(C)C3CCC21C (centres undefined) | 6.94%
O=C(O)COc1ccccc1 | 8.09%
C[C@]12CCC(=O)C(O)=C1CC[C@@H]1[C@H]3CCC(=O)[C@@]3(C)CC[C@@H]12 | -23.3%

Tested on: PC15
Assay: as above
Settings: P. falciparum in erythrocytes, SYBR Green DNA, 72 h; series mostly up to 28.7 µM; activity, negative = inhibition: at the top concentration
Outline: as §1

SMILES | activity, negative = inhibition
Cc1ccc(Cl)c(O)c1 | 11.9%
NC1=NC(=O)N2CC12 (centres undefined) | -14.4%
C#CC1(O)CCC2C3CCC4=CC(=O)CCC4(C)C3CCC21C (centres undefined) | -2.57%
O=C(O)COc1ccccc1 | 5.25%
C[C@]12CCC(=O)C(O)=C1CC[C@@H]1[C@H]3CCC(=O)[C@@]3(C)CC[C@@H]12 | 1.28%

Tested on: PC26
Assay: as above
Settings: P. falciparum in erythrocytes, SYBR Green DNA, 72 h; series mostly up to 28.7 µM; activity, negative = inhibition: at the top concentration
Outline: as §1

SMILES | activity, negative = inhibition
Cc1ccc(Cl)c(O)c1 | -2.31%
C#CC1(O)CCC2C3CCC4=CC(=O)CCC4(C)C3CCC21C (centres undefined) | 6.95%
O=C(O)COc1ccccc1 | -5.3%
C[C@]12CCC(=O)C(O)=C1CC[C@@H]1[C@H]3CCC(=O)[C@@]3(C)CC[C@@H]12 | 1.12%

Tested on: PC49
Assay: as above
Settings: P. falciparum in erythrocytes, SYBR Green DNA, 72 h; series mostly up to 28.7 µM; activity, negative = inhibition: at the top concentration
Outline: as §1

SMILES | activity, negative = inhibition
CCCCCCCCCCCCCCCC[N+](C)(C)C | -20.9%
Cc1ccc(Cl)c(O)c1 | 13.6%
NC1=NC(=O)N2CC12 (centres undefined) | -1.28%
C#CC1(O)CCC2C3CCC4=CC(=O)CCC4(C)C3CCC21C (centres undefined) | 13.6%
O=C(O)COc1ccccc1 | 6.63%
C[C@]12CCC(=O)C(O)=C1CC[C@@H]1[C@H]3CCC(=O)[C@@]3(C)CC[C@@H]12 | -9.37%

Tested on: SC27B
Assay: as above
Settings: P. falciparum in erythrocytes, SYBR Green DNA, 72 h; series mostly up to 28.7 µM; activity, negative = inhibition: at the top concentration
Outline: as §1

SMILES | Potency | activity, negative = inhibition
CCCCCCCCCCCCCCCC[N+](C)(C)C | 12.6 µM (active) | –
Cc1ccc(Cl)c(O)c1 | – | 2.4%
NC1=NC(=O)N2CC12 (centres undefined) | – | -14.9%
C#CC1(O)CCC2C3CCC4=CC(=O)CCC4(C)C3CCC21C (centres undefined) | – | 6.09%
COC(C)(C)CCCC(C)C/C=C/C(C)=C/C(=O)OC(C)C (centres undefined) | – | -21.7%
O=C(O)COc1ccccc1 | – | 9.18%

Tested on: TAB109
Assay: as above
Settings: P. falciparum in erythrocytes, SYBR Green DNA, 72 h; series mostly up to 28.7 µM; activity, negative = inhibition: at the top concentration
Outline: as §1

SMILES | activity, negative = inhibition
Cc1ccc(Cl)c(O)c1 | 2.16%
C#CC1(O)CCC2C3CCC4=CC(=O)CCC4(C)C3CCC21C (centres undefined) | 11.5%
COC(C)(C)CCCC(C)C/C=C/C(C)=C/C(=O)OC(C)C (centres undefined) | -15.8%
O=C(O)COc1ccccc1 | 12.5%

Tested on: TAB113
Assay: as above
Settings: P. falciparum in erythrocytes, SYBR Green DNA, 72 h; series mostly up to 28.7 µM; activity, negative = inhibition: at the top concentration
Outline: as §1

SMILES | Potency | activity, negative = inhibition
CCCCCCCCCCCCCCCC[N+](C)(C)C | 8.91 µM (active) | –
Cc1ccc(Cl)c(O)c1 | – | 15.4%
NC1=NC(=O)N2CC12 (centres undefined) | – | -16%
C#CC1(O)CCC2C3CCC4=CC(=O)CCC4(C)C3CCC21C (centres undefined) | – | 13.2%
O=C(O)COc1ccccc1 | – | 14.8%

Tested on: TAB165
Assay: as above
Settings: P. falciparum in erythrocytes, SYBR Green DNA, 72 h; series mostly up to 28.7 µM; activity, negative = inhibition: at the top concentration
Outline: as §1

SMILES | activity, negative = inhibition
Cc1ccc(Cl)c(O)c1 | 2.6%
C#CC1(O)CCC2C3CCC4=CC(=O)CCC4(C)C3CCC21C (centres undefined) | 6.1%
O=C(O)COc1ccccc1 | -3.1%

Tested on: W2
Assay: as above
Settings: P. falciparum in erythrocytes, SYBR Green DNA, 72 h; series mostly up to 28.7 µM; activity, negative = inhibition: at the top concentration
Outline: as §1

SMILES | Potency | activity, negative = inhibition
CCCCCCCCCCCCCCCC[N+](C)(C)C | 6.75 µM (active) | –
Cc1ccc(Cl)c(O)c1 | – | -4.76%
C#CC1(O)CCC2C3CCC4=CC(=O)CCC4(C)C3CCC21C (centres undefined) | – | 13.7%
COC(C)(C)CCCC(C)C/C=C/C(C)=C/C(=O)OC(C)C (centres undefined) | 10.7 µM (active) | –
O=C(O)COc1ccccc1 | – | -2.61%
C[C@]12CCC(=O)C(O)=C1CC[C@@H]1[C@H]3CCC(=O)[C@@]3(C)CC[C@@H]12 | – | -12.9%

Tested on: CRL-7250
Assay: Cytotoxic Profiling of Annotated Libraries Using Quantitative High-Throughput Screening (AID 1296008); for max response: % is set by controls: 0 for no effect and ±100 for the full control effect
Settings: Five cell lines viability, CellTiter-Glo ATP luminescence, 48-72 h; max response: active compounds read low
Outline: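 Compounds were pin-transferred onto cells and incubated 48 or 72 hr at 37 degree Celsius, 95% humidity. CellTiter-Glo was added, plates sat 10 min at room temperature, then ATP-coupled luminescence was imaged as the viability read-out.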

SMILES | Potency | max response | outcome
CCCCCCCCCCCCCCCC[N+](C)(C)C | 6.68 µM (active) | – | –
C=C[C@@H]1CN2CCC1C[C@@H]2[C@@H](O)c1ccnc2ccccc12 (some centres undefined) | – | -5.2% | –
O=c1cccc2n1CC1CNC[C@H]2C1 | – | -0.274% | –
CCC(=O)O[C@@H]1C=C2CCC3C(CCC4(C)C3CC[C@@H]4OC(=O)CC)C2CC1 (some centres undefined) | – | -3.72% | –
COc1ccc(N(C(=O)Oc2c(C)cccc2C)c2ccnc(Nc3ccc(N4CCN(C)CC4)cc3)n2)c(OC)c1 | – | -8.13% and -61.8% | –
CCNC(=O)C[C@@H]1N=C(c2ccc(Cl)cc2)c2cc(OC)ccc2-n2c(C)nnc21 | 1.32 µM (active) and 1.3 µM (active) | – | –
CC1(N2CCC(n3c([C@@H]4CCCNC4)nc4ccccc43)CC2)CCCCCCC1 | 14.8 µM (active) | – | –
CC(C)NCC(O)c1ccc([N+](=O)[O-])cc1 (centres undefined) | – | -2.22% | –
C[C@@H]1CC[C@H]2[C@@H](C)C(=O)O[C@@H]3O[C@@]4(C)CC[C@H]1[C@]32OO4 | – | -21.1% | –
COc1ccc2c(c[n+](C)c3c4cc5c(cc4ccc23)OCO5)c1OC | 16.6 µM (active) | – | –
CN[C@@H](C)[C@H](O)c1ccccc1 | – | -24.6% | –
O=C1CCC[C@@H]2[C@H]3CCCN4CCC[C@@H](CN12)[C@@H]34 | – | 0.603% | –
Cc1c(C(=O)c2cccc3ccccc23)c2cccc3c2n1[C@H](CN1CCOCC1)CO3 | 20.9 µM (active) | – | –
C=CC(=O)NCNC(=O)C=C | – | -10.1% | –
CC(C)(O)C(=O)Nc1ccc([N+](=O)[O-])c(C(F)(F)F)c1 | – | -26.4% | –
Cc1ccc(Cl)c(O)c1 | – | 3.13% | –
CC1=C(C(=O)O)N2C(=O)[C@@H](N)[C@H]2SC1 | – | – | inactive
CC(C)[C@]12O[C@@H]1[C@@H]1O[C@]13[C@]1(O[C@H]1C[C@@H]1C4=C(CC[C@@]13C)C(=O)OC4)[C@H]2O | – | -124% | –
COc1cc2cc(c1Cl)N(C)C(=O)C[C@H](OC(=O)C(C)C)[C@]1(C)O[C@H]1[C@H](C)[C@@H]1C[C@@](O)(NC(=O)O1)[C@H](OC)C=CC=C(C)C2 | – | -68.5% | –
O=S(=O)(O)C(F)(F)C(F)(F)C(F)(F)C(F)(F)F | – | -7.36% | –

SMILES | Potency | max response | outcome
CC(C)(C)c1cc(C=C(C#N)C#N)cc(Br)c1O | – | – | inactive
CC(=Cc1csc(C)n1)[C@@H]1C[C@H]2O[C@]2(C)CCC[C@H](C)[C@@H](O)[C@@H](C)C(=O)C(C)(C)[C@@H](O)CC(=O)O1 | – | -93.2% | –
O=C(Nc1ccncc1)C(=O)c1cn(Cc2ccc(Cl)cc2)c2ccccc12 | 0.296 µM (active) | – | –
C[C@]12CC[C@@H]3[C@@H](CCC4=CC(=O)CC[C@@H]43)[C@@H]1CC[C@@H]2OC(=O)CCc1ccccc1 | – | 1.37% | –
NC1=NC(=O)N2CC12 (centres undefined) | 11.8 µM (active) | – | –
c1ccc2c(CN3CCNCC3)cccc2c1 | – | -5.13% | –
CCCC[N+]1(C)[C@H]2CC(OC(=O)[C@H](CO)c3ccccc3)C[C@H]1[C@H]1O[C@H]12 (some centres undefined) | – | -3.26% | –
CCOCCOC(C)=O | – | -13% | –
C#CC1(O)CCC2C3CCC4=CC(=O)CCC4(C)C3CCC21C (centres undefined) | – | -20.8% | –
COC(C)(C)CCCC(C)C/C=C/C(C)=C/C(=O)OC(C)C (centres undefined) | – | 1.51% | –
NC1CC1c1ccccc1 (centres undefined) | – | -3.17% | –
O=C1C=CC[C@@H]2[C@H]3CCCN4CCC[C@@H](CN12)[C@@H]34 | – | -6.72% and -5.8% | –
O=C(O)COc1ccccc1 | – | 4.33% | –
Cc1[nH]nc2ccc(-c3cncc(OC[C@@H](N)Cc4c[nH]c5ccccc45)c3)cc12 | 935 nM (active) and 2.06 µM (active) | – | –
C[C@]12CCC(=O)C(O)=C1CC[C@@H]1[C@H]3CCC(=O)[C@@]3(C)CC[C@@H]12 | – | -0.395% | –
O=[N+]([O-])/N=C1\NCCN1Cc1ccc(Cl)nc1 | – | -0.312% | –
O=C(N[C@@H](COc1ccc2[nH]c(=O)[nH]c2c1)c1ccccc1)c1cccn(Cc2ccc(F)c(F)c2)c1=O | – | -47.2% | –
C[C@]12Cc3cn[nH]c3C[C@@H]1CC[C@@H]1[C@H]2CC[C@@]2(C)[C@H]1CC[C@]2(C)O | – | 3.97% | –
Nc1c(Cl)c(Cl)c(Cl)c(Cl)c1Cl | – | -6.12% | –
